Screens from PubChem BioAssay.
HT1080-NT tox = kills 2HG-producing HT-1080-NT fibrosarcoma cells | HT-1080-NT fibrosarcoma viability, CellTiter-Glo ATP luminescence, 48 h | Potency, µM (titrated, usually from 46.1 µM), without a hit: at the top dose activity, negative = less viability, most hits filed as cytotoxic | hit rate 1.6% among 360,000 | AID 686970;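 further: NT is the 2HG producing partner of a matched IDH1 knockdown line; potency means the concentration at half of the fitted maximal effect; 0% = DMSO-treated cells and -100% = media-only wells without cells; nearly all actives have a fitted effect of over 55% in size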
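HT-1080-NT fibrosarcoma cells (2HG-overproducing), 750 cells/well in RPMI with 5% FBS, dosed after 2 h and incubated 48 h at 37C. CellTiter-Glo luminescence normalized to DMSO and no-cell wells; concentration-response curves fitted and classed.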
TDP1 cell CPT = growth inhibition of DT40 Tdp1-/-;hTDP1 cells with camptothecin (screen for TDP1 inhibitors). hit rate 12% among 420,000. chicken DT40 Tdp1-/-;hTDP1 cells + 20 nM CPT, ATP luminescence, 48 h. Potency, µM (highest dose often 46.2 µM), for the others: top-dose activity change, negative = growth inhibition, actives largely listed as inhibitors; further: potency means the concentration at half of the fitted maximal effect; nearly all actives have a fitted effect of over 55% in size
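Cell growth measured by CellTiter-Glo luminescence after a minimum 48 h, 37 C compound exposure with 20 nM CPT in Tdp1-knockout DT40 cells stably expressing hTDP1, seeded 400/well; qHTS titration format.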
TDP1 cell noCPT = qHTS for Inhibitors of human tyrosyl-DNA phosphodiesterase 1 (TDP1): qHTS in cells in absence of CPT; DT40 Tdp1-/- hTDP1 cells, no CPT, ATP luminescence, 48 h; Potency, µM (highest dose often 46.2 µM), without a hit: at the top dose activity change, negative = growth inhibition, most hits filed as inhibitors; hit rate 15% among 420,000; AID 686978, 2013; further: potency means the concentration at half of the fitted maximal effect; nearly all actives have a fitted effect of over 55% in size
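Chicken DT40 Tdp1-/- cells complemented with human TDP1, screened without camptothecin (DMSO vehicle only), 400 cells/well. Compounds pin-transferred, cells incubated at 37 °C for at least 48 hr. Growth read as ATP-dependent luminescence (CellTiter-Glo, 30 min at RT).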
HT1080 IDH1KD tx = kills HT-1080 cells with IDH1 knockdown | HT-1080 IDH1 knockdown viability, ATP luminescence, 48 h | Potency, µM (series often up to 46.1 µM), for the others: at the top dose activity, negative = toxicity, hits mostly cytotoxic | hit rate 2% among 360,000;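 further: potency means the concentration at half of the fitted maximal effect; 0% = DMSO wells and -100% = cell-free medium wells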
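Knockdown cells (IDH1KD HT-1080) received compounds 2 h after plating at 750 cells/well and were kept 48 h at 37 °C in 5% FBS RPMI. A CellTiter-Glo luminescence read gave % activity for curve fitting.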
ELG1 DNA repair = ELG1-dependent DNA repair inhibition | HEK293T ELG1-luciferase reporter, luminescence, 16 h; DNA damage induced by 5-fluorouridine | Potency, µM (titrated, usually from 46.1 µM), for inactives: top-dose activity change, negative = inhibition, usual class: inhibitors | hit rate 2.3% among 330,000; further: potency means the concentration at half of the fitted maximal effect; nearly all actives have a fitted effect of over 55% in size
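In this reporter screen, reduction of luminescence relative to DMSO vehicle indicated activity. Compounds and 5-fluorouridine were added together to 2,000 cells per well, incubated for 16 hr at 37 °C, then developed with ONE-Glo.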
IL1B secr inh = inhibitors of inflammasome signaling (IL-1 beta secretion). activity change, % at 57.5 µM. THP-1 LPS/ATP IL-1B secretion, AlphaLISA, 16 h; stronger effect = lower value. AID 743279. hit rate 4.7% among 360,000; in the data active means activity change below about -50%; inconclusive means mostly about -30% to -49%
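THP-1 cells pretreated 1 hr with compounds (up to 57.5 uM final), then stimulated with LPS (250 ng/mL final) plus ATP (1.25 mM final); secreted IL-1B measured by AlphaLISA after 16 hr, decreased signal indicating inhibition.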
Numbers without * were called inactive; ? = inconclusive; / = no result given. Compounds with a hit are over-represented: about 19% of the library has one in this group of screens. Unless noted, the call rests on the fitted dose curve; in most records, active means well fitted curve in the direction sought with a large enough effect; inconclusive means small, poorly fitted or top-dose-only effect, or another doubt; inactive means no such curve, though single readings can be large; an effect the other way counts as inactive or inconclusive. Unless noted, on the % scale 0 is the no-effect control and ±100 the full control effect.

SMILES	HT1080-NT tox	TDP1 cell CPT	TDP1 cell noCPT	HT1080 IDH1KD tx	ELG1 DNA repair	IL1B secr inh
CCCN1CCC(Oc2cccc(C(=O)NCCc3ccccc3)c2)CC1	-2%	?	-16%	-7%	?	-15
CCOC(=O)N1CCC(N2CCN(c3cc(C)ccc3C)CC2)CC1	2%	29µM*	?	-28%	?	-7
COc1ccc2cc3cc(C(=O)NCc4cccs4)oc3nc2c1	?	-24%	?	?	3%	-54*
CCN(CC(=O)Nc1ccc(NC(C)=O)cc1)C(=O)c1ccc(Sc2nncn2C)c([N+](=O)[O-])c1	1%	-4%	-1%	6%	/	12
COc1ccc2oc(C(=O)OC(C)C(=O)N3C(C)CCCC3C)c(C)c2c1 (stereo unspecified)	0%	?	21µM*	-16%	?	7
Cc1noc(C)c1C(=O)N1CCCC(C(=O)c2ccc(Cl)cc2)C1 (stereo unspecified)	22%	-18%	?	13%	2%	-4
COc1ccccc1C(=O)NCc1ccccc1	-1%	?	-15%	-1%	11%	9
CN(c1ccccc1)S(=O)(=O)c1cccc(C(=O)NCc2ccccc2)c1	-3%	?	16µM*	-12%	-13%	-14
COc1ccc(NS(=O)(=O)c2ccc3ccccc3c2)c2ncccc12	-30%	8.2µM*	6.5µM*	?	-15%	91
COc1ccc(C(=O)OCC(=O)NC(=O)NC2CCCC2)cc1[N+](=O)[O-]	6%	-1%	-3%	2%	10%	28
CCC[C@H]1CN(c2ccc(Br)cc2)C(=O)[C@@H]1CC(=O)Nc1ccccc1	-2%	?	?	-2%	/	-11
COc1ccccc1N(CC(O)CN1CCC(C)CC1)S(=O)(=O)c1ccccc1 (stereo unspecified)	16%	?	-26%	4%	-5%	-15
COc1ccc2c(c1)cc1c(=O)n(CC(=O)NC3CC3)nc(C)n12	/	-2%	4%	/	/	/
CCCS(=O)(=O)NC(=O)C1(C)CCN(C(=O)c2cc(C)nn2C(C)(C)C)C1 (stereo unspecified)	8%	-11%	-3%	9%	/	26
COc1ccc2nc(NC(=O)c3nc(S(=O)(=O)Cc4ccccc4)ncc3Cl)sc2c1	/	1µM*	1.3µM*	/	/	/
O=C(c1ccccc1)c1ccc(N2CCOCC2)c(NC(=O)c2ccco2)c1	-3%	?	21µM*	-5%	16µM*	-21
O=C(Nc1ccccc1)Oc1cccc(Br)c1	-12%	1%	-23%	1%	?	5
Oc1cc(OCc2ccccc2)ccc1-c1[nH]ncc1-c1ccccc1	16µM*	10µM*	12µM*	23µM*	5%	-101*
CSc1ccc(Cl)c(C(=O)NCCOc2cc(C(C)C)ccc2C)c1	?	29µM*	26µM*	?	-23%	?
Cc1ccc(C(O)c2ncc(-c3ccccc3F)[nH]2)c(C)c1 (stereo unspecified)	-4%	?	?	-2%	/	-2
CC1=C(C(=O)N(C(C)C)C(C)C)CC(CC(=O)NCc2cccc3ccccc23)C(=O)N1Cc1ccc(F)cc1 (stereo unspecified)	?	?	?	?	/	-68*
Cc1cc2nc(/C(C#N)=C/c3ccncc3)[nH]c2cc1C	?	18µM*	16µM*	23µM*	8%	-16
Cc1cn(C2CC(OC(=O)C(C)C)C(CO)O2)c(=O)[nH]c1=O (stereo unspecified)	2%	-2%	5%	-1%	?	18
